LYPLA1 counter = LYPLA1 inhibitors, primary screen, counter-screen for PME1 inhibitor project, biochemical, fluorescence polarization, FP-Rh probe ABPP | recombinant LYPLA1 | AID 2174, 2009 | 320,000 compounds, 0.16% hits | Acyl-protein thioesterase 1 (Homo sapiens), O75608 | inhibition, % at 5.9 µM;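 active means inhibition above the mean of all tested compounds plus 3 SD, set per campaign, cut at about 14% in these data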;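 further: inhibitors block serine hydrolase probe labeling of LYPLA1 so polarization falls; 0% = enzyme with DMSO and 100% = wells lacking LYPLA1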
Target sequence (O75608 whole entry, looked up): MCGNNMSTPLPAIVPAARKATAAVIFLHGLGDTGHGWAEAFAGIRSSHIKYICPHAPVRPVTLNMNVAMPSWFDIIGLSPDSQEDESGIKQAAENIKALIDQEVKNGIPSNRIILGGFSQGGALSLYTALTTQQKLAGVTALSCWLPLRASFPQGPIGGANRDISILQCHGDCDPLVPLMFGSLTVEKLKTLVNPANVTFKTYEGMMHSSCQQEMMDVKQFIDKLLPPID
Fam108B counter = mouse Fam108B serine hydrolase inhibitors, primary screen, counter-screen for RBBP9 inhibitor project, biochemical, fluorescence polarization; inhibition, % at 9.51 µM; recombinant Fam108B, FP-Rh probe fluorescence polarization; AID 1947, 2009; 300,000 compounds, 0.33% hits;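 active means inhibition above the screen mean inhibition plus 3 SD, computed separately per campaign, cut at about 18% in these data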;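 further: inhibitors lower polarization as less probe binds the enzyme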
GSTO1 counter = inhibitors of recombinant GSTO1, primary screen, counter-screen for RBBP9 inhibitor project, biochemical, fluorescence polarization; Glutathione S-transferase omega-1 (Homo sapiens), P78417; activity-based probe fluorescence polarization; inhibition, % at 5.96 µM; 300,000 compounds, 1.1% hits; AID 1974, 2009;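 active means inhibition above the campaign mean inhibition plus 3 SD, cut at about 35% in these data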;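 further: 0% = GSTO1-1 with DMSO and 100% = wells lacking GSTO1-1 enzyme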
Target sequence (P78417 whole entry, looked up): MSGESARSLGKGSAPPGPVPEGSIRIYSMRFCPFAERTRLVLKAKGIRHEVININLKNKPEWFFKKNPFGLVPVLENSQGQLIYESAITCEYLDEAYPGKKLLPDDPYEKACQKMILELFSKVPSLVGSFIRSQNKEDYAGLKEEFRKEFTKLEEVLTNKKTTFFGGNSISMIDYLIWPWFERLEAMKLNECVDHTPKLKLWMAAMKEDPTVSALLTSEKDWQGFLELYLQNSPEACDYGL
LYPLA2 counter = LYPLA2 inhibitors, primary screen, counter-screen for PME1 inhibitor project, biochemical, fluorescence polarization, FP-Rh probe ABPP | Acyl-protein thioesterase 2 (Homo sapiens), O95372 | 320,000 compounds, 0.38% hits | recombinant LYPLA2 | inhibition, % at 5.9 µM;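 active means inhibition above the screen-wide mean plus 3 SD, limit set per campaign, cut at about 26% in these data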;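 further: 0% = LYPLA2 with DMSO and 100% = wells lacking LYPLA2 enzyme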
PME-1 inh = PME-1 inhibitors via competitive probe labeling, primary screen, biochemical, fluorescence polarization, FP-Rh probe, HTS; recombinant PME-1; 320,000 compounds, 0.53% hits; Protein phosphatase methylesterase 1 (Homo sapiens), Q9Y570; inhibition, % at 5.9 µM;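 active means inhibition above the campaign mean of all compounds plus 3 SD, cut at about 26% in these data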;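 further: competitive labeling of PME-1 active site by serine hydrolase directed probe; 0% = PME-1 with DMSO and 100% = wells lacking PME-1 enzyme; inhibitors block probe labeling so polarization falls and inhibition rises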
PAD4 inh = human PAD4 inhibitors, primary screen, biochemical, fluorescence polarization, 1536-well format; Protein-arginine deiminase type-4 (Homo sapiens), Q9UM07; recombinant PAD4, RCA probe fluorescence polarization; inhibition, % at 6.36 µM; 330,000 compounds, 0.41% hits; AID 485272, 2010;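 active means percent inhibition above a cutoff equal to the mean of all tested compounds plus 3 SD, cut at about 15% in these data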;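 further: 0% = PAD4 with RCA probe and DMSO and 100% = probe without PAD4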
GSTO1 confirm = GSTO1 inhibitor hit confirmation, counter-screen for RBBP9 inhibitor project, biochemical, fluorescence polarization, triplicate; shares compounds with GSTO1 counter; recombinant GSTO1, probe fluorescence polarization; inhibition, % at 5.96 µM; 2,400 compounds, 54% hits; AID 2176, 2009;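 active means inhibition above the primary screen's cutoff, its mean inhibition plus 3 SD, cut at about 35% in these data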;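 further: loss of polarization as inhibitors block binding of rhodamine sulfonate ester activity probe; 0% = GSTO1 with DMSO and 100% = wells lacking GSTO1 enzyme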
LYPLA1 conf = LYPLA1 inhibitors, retest, confirmation, counter-screen for PME1 inhibitor project, biochemical, fluorescence polarization, FP-Rh probe ABPP; 480 compounds, 69% hits; inhibition, % at 5.9 µM; recombinant LYPLA1; shares compounds with LYPLA1 counter;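 active means mean inhibition across replicates above the hit cutoff set in the primary screen, cut at about 15% in these data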;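 further: loss of FP-Rh probe labeling of LYPLA1 seen as lower polarization; 0% = LYPLA1 with DMSO and 100% = wells lacking LYPLA1 enzyme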
LYPLA2 conf = LYPLA2 inhibitors, retest, confirmation, counter-screen for PME1 inhibitor project, biochemical, fluorescence polarization, FP-Rh probe ABPP | shares compounds with LYPLA2 counter | recombinant LYPLA2 | inhibition, % at 5.9 µM | 1,100 compounds, 72% hits;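 active means mean inhibition across replicates above the hit cutoff set in the primary screen, cut at about 26% in these data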;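 further: blocked labeling of the enzyme by serine hydrolase FP-Rh probe lowers polarization; 0% = enzyme with DMSO and 100% = wells lacking LYPLA2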
PAD4 confirm = human PAD4 inhibitors, confirmation, biochemical, fluorescence polarization; shares compounds with PAD4 inh; recombinant PAD4, RCA probe fluorescence polarization; inhibition, % at 6.36 µM; 1,200 compounds, 28% hits; AID 488796, 2010;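 active means mean inhibition across replicates above the hit cutoff set by the earlier primary screen, cut at about 15% in these data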;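 further: inhibitors block active-site labeling by the probe so polarization falls; 0% = PAD4 with probe and DMSO and 100% = probe without PAD4 enzyme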
* hit, by the source's call; . = not tested or not shown. Only some compounds are listed: those with a hit (about 1.8% of all), similar ones and a draw of the others.

SMILES | LYPLA1 counter | Fam108B counter | GSTO1 counter | LYPLA2 counter | PME-1 inh | PAD4 inh | LYPLA1 conf | others
COc1ccc(C(=O)NC(=S)Nc2cccc(NC(=O)c3ccco3)c2)cc1[N+](=O)[O-] | 37* | -8 | -1 | 48* | -23 | 5 | 13 | LYPLA2 conf=24
COC(=O)[C@H](C)NC(=O)c1cc2c(cn1)[nH]c1ccccc12 | -1 | -4 | 3 | 8 | -7 | 1 | .
COc1ccc2[nH]c(C(=O)N/N=C/c3ccccc3OC)cc2c1 | -5 | 2 | -9 | -6 | 0 | -1 | .
CCCCC1=CC2=CC(=O)C(C)(OC(=O)CC)C(=O)C2=CN1CC(C)C (centres undefined) | 6 | 4 | 31 | 10 | 2 | -1 | .
Cc1cc(C)c(S(=O)(=O)NCc2cn3ccccc3n2)c(C)c1 | 1 | 2 | 39* | 0 | 8 | -1 | . | GSTO1 confirm=8
C[C@H](CO)N1C[C@H](C)[C@@H](CN(C)C(=O)Nc2ccc3c(c2)OCO3)Oc2ccc(NS(=O)(=O)c3ccccc3)cc2C1=O | . | . | . | . | . | 1 | .
COc1ccc(/C=C2/SC(=S)N(CCCC(=O)Nc3ccccc3C(=O)O)C2=O)cc1 | 20* | 2 | 2 | 22 | -3 | -2 | 19*
COc1ccc(C(=O)Nc2c(O)ccc3ccccc23)cc1OC | 4 | 6 | 2 | 0 | -2 | -7 | .
Cc1cc(=O)n(-c2ccc(O)cc2)[nH]1 | 0 | 2 | 73* | 0 | 7 | 61* | . | GSTO1 confirm=8;PAD4 confirm=-3
Cc1ccccc1-c1cc2c(nn1)-c1ccccc1C2=O | 1 | 5 | 75* | 6 | 3 | 58* | . | GSTO1 confirm=70*;PAD4 confirm=-8
COc1ccccc1-c1nnc(SCC(=O)NNC(=O)c2ccccc2F)n1C | 24* | . | . | 7 | -5 | 2 | 4
COc1ccc(OC)c(Nc2cc3ccccc3c(=O)[nH]2)c1 | -1 | 17 | 71* | 3 | 6 | 39* | . | GSTO1 confirm=6;PAD4 confirm=-1
O=C(NN=Cc1ccc(N2CCOCC2)s1)c1ccc([N+](=O)[O-])cc1 | . | . | . | . | . | -4 | .
COC1CCCN(Cc2c(C(=O)N3CCN(C4CCCCC4)CC3)nc3ccccn23)C1 (centres undefined) | 0 | 1 | 11 | -2 | -2 | 1 | .
Cc1cccc(NC2=C/C(=N/S(=O)(=O)c3cccs3)c3ccccc3C2=O)c1 | 3 | 17 | 84* | 7 | 16 | 28* | . | GSTO1 confirm=81*;PAD4 confirm=40*
O=C(Nc1ccc(C(=O)N2CCN(c3ccc(F)cc3)CC2)cc1)C1=CSCCO1 | 1 | 1 | 0 | 20 | 3 | -4 | .
CC(C)c1nnc(SCC(=O)NC2CCCCC2)n1C | -3 | -3 | -2 | -5 | -4 | -6 | .
CC1(C)CC(=O)C=C(CN2C(=O)c3ccccc3C2=O)C1=O | 2 | . | . | 4 | 1 | 3 | .
CCOc1ccc2noc3c2c1C(=O)c1ccccc1-3 | 20* | 14 | 40* | 24 | 17 | 135* | 12 | GSTO1 confirm=13;PAD4 confirm=131*

From PubChem BioAssay
